Bioassay records deposited in PubChem by National Center for Advancing Translational Sciences (NCATS).
This is a sample that favours compounds with a hit; in the whole collection about 7% have one here.
HP1b binding inh: blocks HP1-beta chromodomain binding to methylated histone tails; P83916; AlphaScreen HP1-beta / biotin-H3K9me3 peptide binding; Potency, µM (highest dose often 114 µM), actives largely listed as inhibitors; 0.56% of 390,000 active; AID 540317; also: nearly all actives have a fitted effect of over 70% in size
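Compound inhibition of the preformed complex between 50 nM HP1-beta and 50 nM biotinylated H3K9me3 peptide was read by AlphaScreen. Buffer was PBS pH 7.4 with 0.01% Tween-20. Incubations ran 30 min at room temperature, with 10 ug/mL donor/acceptor beads.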
PI5P4K alpha inh: blocks human PI5P4K alpha kinase activity; P48426; PI5P4Kalpha enzyme, ADP-Glo luminescence, 60 min; hits give low values; max response, %; 1.2% of 330,000 active; AID 652105; active = max response of -50% or lower; inconclusive = between -30% and -50%; inactive = -30% or higher; also: value at the top dose of about 77 µM
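ADP-Glo luminescence end-point after a 60 min room-temperature kinase reaction. PI5P4Kalpha and substrate in HEPES pH 7.4 buffer with EGTA, 0.1% CHAPS and 5% DMSO; ATP at 5 microM final.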
GCN5L2 inh: inhibitors of human GCN5L2 histone acetyltransferase; 0.21% of 390,000 active; GCN5L2 HAT assay, ThioGlo1 CoA-SH fluorescence; AID 504327; Potency, µM (titrated, usually from 58.9 µM), most hits filed as inhibitors
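Compounds, pin-transferred from DMSO stocks, meet 20nM GCN5L2 for 15 min before the reaction begins with H3(1-25) peptide (75uM) and acetyl-CoA (70uM). Thiol-reactive ThioGlo1 reports CoA release over 20 min at room temperature.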
JMJD2A Tudor inh: JMJD2A Tudor domain (human) inhibition | 4.4% of 390,000 active | Potency, µM (top dose mostly 114 µM), hits mostly inhibitors | AID 504339 | AlphaScreen JMJD2A-Tudor / H3K4me3 peptide binding; also: nearly all actives have a fitted effect of over 50% in size
Target sequence (O75164 whole entry, looked up, the tested form may be a part): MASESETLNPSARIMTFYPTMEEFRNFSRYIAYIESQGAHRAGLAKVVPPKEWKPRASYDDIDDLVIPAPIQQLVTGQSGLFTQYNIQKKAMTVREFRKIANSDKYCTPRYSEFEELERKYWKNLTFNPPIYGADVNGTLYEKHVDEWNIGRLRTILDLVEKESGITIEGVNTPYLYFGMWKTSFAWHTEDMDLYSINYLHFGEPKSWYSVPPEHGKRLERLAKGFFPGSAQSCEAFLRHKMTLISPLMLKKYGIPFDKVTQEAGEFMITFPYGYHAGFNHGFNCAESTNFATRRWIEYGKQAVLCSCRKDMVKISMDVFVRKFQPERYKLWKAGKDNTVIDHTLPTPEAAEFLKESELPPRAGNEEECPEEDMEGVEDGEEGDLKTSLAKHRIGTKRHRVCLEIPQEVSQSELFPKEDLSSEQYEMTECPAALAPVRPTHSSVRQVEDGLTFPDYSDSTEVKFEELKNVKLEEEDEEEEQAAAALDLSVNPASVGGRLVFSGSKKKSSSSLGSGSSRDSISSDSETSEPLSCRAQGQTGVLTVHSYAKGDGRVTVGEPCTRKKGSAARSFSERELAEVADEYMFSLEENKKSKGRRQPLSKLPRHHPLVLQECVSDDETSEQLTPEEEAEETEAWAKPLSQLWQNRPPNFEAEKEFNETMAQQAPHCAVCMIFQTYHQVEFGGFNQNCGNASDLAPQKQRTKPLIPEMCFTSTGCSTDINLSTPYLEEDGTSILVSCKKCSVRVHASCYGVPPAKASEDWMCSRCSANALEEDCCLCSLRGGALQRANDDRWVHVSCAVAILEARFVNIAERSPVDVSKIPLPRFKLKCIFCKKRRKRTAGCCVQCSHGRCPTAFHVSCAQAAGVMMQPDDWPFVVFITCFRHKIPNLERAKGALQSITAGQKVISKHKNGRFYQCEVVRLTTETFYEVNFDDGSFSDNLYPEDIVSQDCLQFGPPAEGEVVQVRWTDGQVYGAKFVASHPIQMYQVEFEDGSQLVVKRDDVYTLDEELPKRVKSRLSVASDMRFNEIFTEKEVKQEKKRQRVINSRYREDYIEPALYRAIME
BAZ2B inh: blocks human BAZ2B; Q9UIF8; AlphaScreen BAZ2B-H3K14Ac peptide displacement; 4.4% of 360,000 active; Potency, µM (titrated, usually from 114 µM), actives largely listed as inhibitors; also: nearly all actives have a fitted effect of over 60% in size
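AlphaScreen displacement: compounds (up to 110uM) incubated 30 min at room temperature with a preformed 50 nM BAZ2B/50 nM biotinylated H3K14Ac peptide complex in PBS pH 7.4 with Tween-20. Donor and acceptor beads at 10 ug/mL final added, 20 min light-protected before reading.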
PLK1 PBD block: PLK1 (human) polo-box domain binding inhibition; 2.8% of 360,000 active; AID 720504; Potency, µM, actives largely listed as inhibitors; Plk1 PBD binding of FITC phosphopeptide, fluorescence polarization; P53350; also: series mostly up to about 57 µM; nearly all actives have a fitted effect of over 65% in size
Large screens that a line does not name were inactive. Unless noted, calls follow the shape of the dose curve; as a rule, active = well fitted curve in the direction sought with a large enough effect; inconclusive = small, poorly fitted or top-dose-only effect, or another doubt; inactive = no such curve, though single readings can be large; an effect the other way counts as inactive or inconclusive.

C#CCOCCOCCOCCNc1nc(N2CCN(C(=O)[C@H](CCCCN)n3cc([C@@H](N)C(C)CC)nn3)CC2)nc(N2CCN(C(=O)[C@H](Cc3ccc(O)cc3)n3cc([C@@H](N)CC(C)C)nn3)CC2)n1 (some centres not stated)	JMJD2A Tudor inh inconclusive, BAZ2B inh 79µM
CC(C)C[C@H](NC(=O)OC(C)(C)C)c1nnc(SCc2ccccc2)o1	none
C/C(=N\NC(=O)c1cccc(N/N=C(\C)c2ccco2)c1)c1ccco1	PI5P4K alpha inh -85.6, JMJD2A Tudor inh inconclusive
CCOC(=O)c1c(Nc2cccc(O)c2)nnc(-c2ccccc2)c1-c1ccccc1	JMJD2A Tudor inh inconclusive, BAZ2B inh inconclusive (no result: PI5P4K alpha inh, PLK1 PBD block)
O=C(CCc1ccc(S(=O)(=O)NC2CCCCC2)cc1)Nc1ccccc1	PLK1 PBD block 27µM
Clc1ccc(OCc2nc(-c3ccc(Br)o3)no2)cc1	none
Cc1ccc(S(=O)(=O)Nc2ccnc3ccccc23)cc1	PLK1 PBD block 27µM
CC[C@@H](C)[C@H](NC(=O)OC(C)(C)C)c1nnc(S(=O)(=O)Cc2cc(C)ccc2C)o1	PLK1 PBD block 6µM
COCCCN1C(=O)C(O)=C(C(=O)c2ccco2)C1c1ccccc1 (configuration not stated)	JMJD2A Tudor inh 50µM, BAZ2B inh inconclusive
CC1CCCN(S(=O)(=O)c2ccc(C(=O)Nc3nnc(C4CC4)o3)cc2)C1 (configuration not stated)	JMJD2A Tudor inh inconclusive, BAZ2B inh 35.5µM
O=C(CNC(=O)c1cccs1)NCC(=O)OCc1ccccc1Cl	GCN5L2 inh 3.16µM (no result: PI5P4K alpha inh)
CCOc1ccc(NC(=O)CSc2nncc(=O)n2N)cc1	none
NC(=O)C1CC(=O)N(c2ccc(OCc3ccc(Cl)cc3)cc2)C1 (configuration not stated)	JMJD2A Tudor inh inconclusive, PLK1 PBD block 5.97µM
COc1ccc(Nc2nc(C)cc(C)c2C#N)cc1	none
Nc1ccccc1Nc1cc(-c2cccc(Cl)c2)nn1-c1ccccc1	HP1b binding inh inconclusive, JMJD2A Tudor inh 22µM, BAZ2B inh 22µM
O=C(Nc1ccc2ccccc2c1)c1ccccc1O	none
Cc1ccc(-c2noc(-c3ccccc3C(=O)NCc3ccco3)n2)cc1	none
CCN(CC)c1ccc(NC(=S)NCC2CCCO2)cc1 (configuration not stated)	HP1b binding inh inconclusive, JMJD2A Tudor inh inconclusive, BAZ2B inh 45µM
CC(=O)Nc1ccc(NS(=O)(=O)c2ccccc2)c2ccccc12	none
CCC(=O)NC(c1ccc(Cl)cc1Cl)c1ccc2cccnc2c1O (configuration not stated)	none
CCSC(=O)N=Nc1ccc(O)cc1	HP1b binding inh inconclusive, PI5P4K alpha inh inconclusive, JMJD2A Tudor inh 56.2µM, PLK1 PBD block 26.7µM (no result: GCN5L2 inh, BAZ2B inh)
COc1ccc(NC(=O)C(C)N2Cc3ccccc3C2=O)cc1OC (configuration not stated)	none (no result: PI5P4K alpha inh, PLK1 PBD block)
C[C@@H]1COC(=O)[C@@H](Cc2ccc(F)cc2)C/C=C\C[C@@H](CC(=O)NCCO)C(=O)N1	none (no result: BAZ2B inh)
COc1cc(OC)c(OC)cc1/C=N/NC(=O)c1cccc(S(=O)(=O)N2CCOCC2)c1	none
CC(C)N(C(=O)[C@H]1C[C@H](CC(=O)NCCc2ccccn2)C(=O)N2CCc3c([nH]c4cc(-c5ccco5)ccc34)[C@]12C)C(C)C	JMJD2A Tudor inh 56.2µM (no result: BAZ2B inh)
CCc1ccc2c(c1)NC(c1ccc(C)cc1)=NC(c1cccs1)=N2	HP1b binding inh inconclusive, JMJD2A Tudor inh 45µM, BAZ2B inh 25µM (no result: PI5P4K alpha inh, PLK1 PBD block)
Cc1ccc(-c2cc3ncc4c(n3n2)-c2cc(Cl)ccc2OC4)cc1	none (no result: PI5P4K alpha inh, PLK1 PBD block)
COc1cc(/C=N/N2C(=O)CSC2=S)ccc1O	HP1b binding inh inconclusive, PI5P4K alpha inh -51, BAZ2B inh inconclusive
CCn1cc(C(=O)O)c(=O)c2cnc(N3CCN(C(=S)Nc4ccc(F)cc4)CC3)nc21	none
CC(C)[C@H]1CN=C2N(CCNC(=O)CCC3CCCCC3)[C@H](Cc3ccc(O)cc3)CN21	PI5P4K alpha inh inconclusive, JMJD2A Tudor inh inconclusive, PLK1 PBD block 27µM
CC(C)NC(=O)C1(C)CCN1Cc1cccc(Cl)c1 (configuration not stated)	none (no result: HP1b binding inh, GCN5L2 inh, JMJD2A Tudor inh, BAZ2B inh)
O=C(c1ccco1)N1CCN(S(=O)(=O)c2ccc([N+](=O)[O-])cc2)CC1	none
CC1(C)Cc2c(sc3c2c(N)nc(=S)n3Cc2ccc(Br)cc2)CO1	none
COc1cc(C(=O)N2CCN(Cc3ccc4c(c3)OCO4)CC2)cc(OC)c1OC	HP1b binding inh inconclusive, JMJD2A Tudor inh 0.891µM, BAZ2B inh 79.4µM
CCCn1c(C(C)NC(=O)c2ccccc2)n[nH]c1=S (configuration not stated)	JMJD2A Tudor inh 8.9µM
Cc1noc(C)c1Cn1c(C)c(C(=O)NCc2ccc3c(c2)OCCO3)sc1=O	none (no result: HP1b binding inh, GCN5L2 inh, JMJD2A Tudor inh, BAZ2B inh)
O=C1CCN(S(=O)(=O)c2ccccc2)C2CCCCC12 (configuration not stated)	PLK1 PBD block inconclusive
